Experiment [1] concerns the target Bile acid receptor (Homo sapiens) (UniProt Q96RI1). Kind of experiment: qHTS assay for small molecule agonists of farnesoid X receptor signaling (AID 588527).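 Further: series mostly up to about 77 µM; 0% = vehicle basal and 100% = reference agonist.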 The following applies: HEK293T FXR-UAS-bla, beta-lactamase ratio, 16 h; activation: stronger effect = higher value. Summed up: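 FXR-UAS-bla HEK293T, 10% dialyzed FBS; cpds up to 92 uM titration, 16 h 37 C; CCF4 dye 2 h RT; fluorescence. Normalized to chenodeoxycholic acid 100 uM (100%) and DMSO (0%); Hill fit gives EC50, efficacy.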
A general note: Quantitative high-throughput screening tests each substance at several concentrations.

A short description of experiment [2]: qHTS for Inhibitors of the Functional Ribonucleoprotein Complex (vRNP) of Lassa (LASV) Arenavirus: LASV Primary Screen - GLuc reporter signal (AID 1347082; calls by dose curve; tested in HEK293 reporter line; further: series mostly up to about 57 µM; on the % scale 0 is the no-effect control and ±100 the full control effect; nearly all actives have a fitted effect of over 60% in size).
Experiment [3] is described as follows: qHTS for Inhibitors of the Functional Ribonucleoprotein Complex (vRNP) of Lassa (LASV) Arenavirus: Viability assay - alamar blue signal for LASV Primary Screen (AID 1347083; calls by dose curve; tested in HEK293 reporter line; further: series mostly up to about 57 µM; on the % scale 0 is the no-effect control and ±100 the full control effect; nearly all actives have a fitted effect of over 80% in size).
Experiment [4] is described as follows: qHTS for Inhibitors of the Functional Ribonucleoprotein Complex (vRNP) of Lymphocytic Choriomeningitis Arenaviruses (LCMV): Viability assay - alamar blue signal for LCMV Primary Screen (AID 1347085; calls by dose curve; tested in HEK293 reporter line; further: series mostly up to about 57 µM; on the % scale 0 is the no-effect control and ±100 the full control effect; nearly all actives have a fitted effect of over 80% in size).
Experiment [5] deals with Nucleoprotein (Lymphocytic choriomeningitis virus (strain Armstrong)) (UniProt P09992). Kind of experiment: qHTS for Inhibitors of the Functional Ribonucleoprotein Complex (vRNP) of Lymphocytic Choriomeningitis Arenaviruses (LCMV): LCMV Primary Screen - GLuc reporter signal (AID 1347086). Further: series mostly up to about 57 µM; on the % scale 0 is the no-effect control and ±100 the full control effect; nearly all actives have a fitted effect of over 70% in size.
Experiment [6] has as its target Peroxisome proliferator-activated receptor delta (Homo sapiens) (UniProt Q03181). The experiment is described as follows: qHTS assay for small molecule agonists of peroxisome proliferator-activated receptor delta signaling (AID 588534).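 Further: 0% = DMSO basal wells and 100% = positive control agonist at 10 µM.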 The procedure, abridged: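 Cells carrying a PPAR-delta beta-lactamase reporter were treated with compounds for 18 h at 37 °C in agonist mode. CCF4 fluorescence was read after 2 h; EC50 and efficacy from Hill fits.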

Experiment [7] concerns the target Alpha-galactosidase (Coffea arabica) (UniProt Q42656). Kind of experiment: Counterscreen for Glucocerebrosidase Inhibitors: qHTS Assay for Coffee Bean alpha-Galactosidase at pH 4.5 (AID 957; active means well fitted curve in the direction sought with a large enough effect; an effect the other way counts as inactive or inconclusive;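 further: series mostly up to about 77 µM; plate controls were enzyme alone for no effect and no enzyme for full effect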). Summed up: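 Coffee bean enzyme (2 nM) with 80 uM 4-methylumbelliferyl alpha-D-galactopyranoside in 50 mM citric acid, 0.005% Tween-20, pH 4.5, 20 min at room temperature; compounds 0.7 nM–77 uM. Stopped at pH 10, fluorescence 365/440 nm; AC50 from Hill fits.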
For orientation: A counterscreen serves to expose hits that act by an unwanted route or on another target.

Experiment [8] has the same target. Kind of experiment: Counterscreen for Glucocerebrosidase Inhibitors: qHTS Assay for Coffee Bean alpha-Galactosidase at pH 5.9 (AID 998; active means well fitted curve in the direction sought with a large enough effect; an effect the other way counts as inactive or inconclusive;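 further: plate controls were uninhibited enzyme for no effect and no-enzyme basal signal for full effect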). Summed up: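 Compounds were titrated from 0.7 nM to 77 uM against green coffee bean alpha-galactosidase (2 nM) using 80 uM fluorogenic 4-methylumbelliferyl substrate. After 20 min at room temperature, reactions were stopped at pH 10 and read by fluorescence.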

Experiment [9] is described as follows: Inducers of the Endoplasmic Reticulum Stress Response (ERSR) in human glioma: Validation (AID 504836; active means well fitted curve in the direction sought with a large enough effect; an effect the other way counts as inactive or inconclusive; further: 0% is about no effect). The procedure, abridged: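 ERSR induction read as luciferase luminescence (Bright-Glo, 10 min at room temperature) in stably transfected human U87-MG glioma cells exposed to compounds for 16 h, using GRP78 as sensor.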
The target of experiment [10] is Androgen receptor (Homo sapiens) (UniProt P10275). The experiment is described as follows: qHTS assay for small molecule agonists of androgen receptor signaling (AID 588515; active means well fitted curve in the direction sought with a large enough effect in the signal ratio, with a control signal flat; the % refers to the signal ratio; further: on the % scale 0 is the no-effect control and ±100 the full control effect). To be noted: AR-UAS-bla HEK293, beta-lactamase ratio, agonist 16 h; stronger effect = higher value. Summed up: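 EC50 and efficacy came from Hill fits of titrations (up to 92 uM) normalized to 30 nM R1881 as 100% and DMSO as 0%. Compound exposure was 16 h at 37 C on AR-UAS-bla HEK293 cells, with a 405/460/530 nm CCF4 fluorescence read.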

The target is the same in experiment [11]. Kind of experiment: qHTS assay for small molecule antagonists of androgen receptor signaling (AID 588516; active means well fitted curve in the direction sought with a large enough effect in the signal ratio, with a control signal flat, not every such curve was filed as active; the % refers to the signal ratio; further: on the % scale 0 is the no-effect control and ±100 the full control effect). The procedure, abridged:
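Compounds tested in titration against 10 nM R1881 in AR-responsive bla reporter HEK 293 cells; CCF4 fluorescence (460/530 nm) after 16 h exposure gave IC50 and efficacy.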

Experiment [12] addresses Bile acid receptor (Homo sapiens) (UniProt Q96RI1). Kind of experiment: qHTS assay for small molecule antagonists of farnesoid X receptor signaling (AID 588526). Further: on the % scale 0 is the no-effect control and ±100 the full control effect. Summed up:
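Beta-lactamase reporter antagonist mode: HEK293T FXR-UAS-bla cells, titrated compound, CDCA stimulation, 16 h 37 C, CCF4 dye 2 h RT. Data normalized to CDCA 50 uM and DMSO; Hill-fit IC50.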

A short description of experiment [13]: qHTS assay for small molecule antagonists of peroxisome proliferator-activated receptor delta signaling (AID 588535; active means well fitted inhibition curve with a large enough effect in the signal ratio, with a control signal flat, not every such curve was filed as active; the % refers to the signal ratio;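 on max response: cells co-treated with a PPAR-delta agonist as stimulator during compound exposure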). The following applies: HEK293T PPARd-UAS-bla, beta-lactamase FRET ratio, 18 h; 460 nm channel. The procedure, abridged:
(§1)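 HEK293T PPAR-delta-UAS-bla cells, 4000/well, 2% charcoal/dextran FBS; 5 h 37 C; cpd titration; 18 h 37 C; CCF4 2 h RT; FI 460/530 nm; Hill fit → IC50, efficacy.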

In experiment [14] the target is Peroxisome proliferator-activated receptor delta (Homo sapiens) (UniProt Q03181). Described as above. The procedure, abridged: as §1
Experiment [15] deals with Vitamin D3 receptor (Homo sapiens) (UniProt P11473). Kind of experiment: qHTS assay for small molecule antagonists of vitamin D receptor signaling (AID 588541).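 Further: receptor activated by calcitriol during compound treatment; series mostly up to about 77 µM; on the % scale 0 is the no-effect control and ±100 the full control effect.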 Summed up: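 Antagonist-mode beta-lactamase reporter assay: HEK293T VDR-UAS-bla cells were exposed to titrated compound alongside 1-alpha,25-dihydroxyvitamin D3 at 3 nM final for 16 h. Values were normalized to the 50 nM agonist control and DMSO basal, with IC50 and efficacy from Hill equation fits.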

Experiment [16] has the same target. The experiment is described as follows: qHTS assay for small molecule agonists of vitamin D receptor signaling (AID 588543).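 Further: 0% = DMSO basal and 100% = reference agonist control.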 Summed up:
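Measured: β-lactamase reporter activity (CCF4, 405 nm excitation, 460/530 nm emission) in HEK293T VDR-UAS-bla cells after 16 h compound exposure at 37 °C. Normalization against 50 nM 1α,25-dihydroxyvitamin D3 and DMSO; Hill-fit EC50.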

A short description of experiment [17]: qHTS assay for small molecule agonists of retinoid X receptor alpha signaling (AID 588544).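 On activation: 0% = DMSO basal wells and 100% = reference agonist.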 To be noted: HEK293T RXRa-UAS-bla, beta-lactamase reporter, 18 h; 530 nm emission.
In experiment [18] the target is Retinoic acid receptor RXR-alpha (Homo sapiens) (UniProt P19793). The description is as above.
Experiment [19] has as its target Thyroid hormone receptor beta (Homo sapiens) (UniProt P10828). Kind of experiment: qHTS assay for small molecule agonists of thyroid hormone receptor beta signaling (AID 588545).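 Further: 0% = DMSO only and 100% = 10 nM T3.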 Summed up:
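TR-UAS-bla-GripTite HEK 293 cells in medium with 2% charcoal/dextran FBS, 0.1 mM NEAA and 1 mM sodium pyruvate were treated with titrated compounds for 18 hrs at 37 C. Beta-lactamase reporter was read with CCF4 dye (ex 405, em 460/530 nm); EC50 from Hill fits.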

Experiment [20] is described as follows: qHTS assay for small molecule antagonists of retinoid X receptor alpha signaling (AID 588546; active means well fitted inhibition curve with a large enough effect in the signal ratio, with a control signal flat, not every such curve was filed as active; the % refers to the signal ratio). To be noted: HEK293T RXRa-UAS-bla, beta-lactamase ratio, antagonist mode; measured here: W530 green channel, cytotoxicity proxy. The procedure, abridged:
(§2)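 Beta-lactamase reporter inhibition, read as CCF4 fluorescence ratio (ex 405, em 460/530 nm) after 2 h at RT. HEK293T UAS-bla cells, 2500/well, were stimulated with 9-cis-RA at 500 or 100 nM final alongside test compound for 18 h at 37 C.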

The target of experiment [21] is Retinoic acid receptor RXR-alpha (Homo sapiens) (UniProt P19793). The description is as above. The following applies: HEK293T RXRa-UAS-bla, beta-lactamase ratio, antagonist mode. The procedure, abridged:
as §2

The target in experiment [22] is Thyroid hormone receptor beta (Homo sapiens) (UniProt P10828). Kind of experiment: qHTS assay for small molecule antagonists of thyroid hormone receptor beta signaling (AID 588547; active means well fitted inhibition curve with a large enough effect in the signal ratio, with a control signal flat, not every such curve was filed as active; the % refers to the signal ratio). To be noted: TR-UAS-bla HEK293, beta-lactamase ratio, antagonist mode, 18 h. Summed up:
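Inhibition of T3-driven (0.4nM final) beta-lactamase reporter activity was measured over 0.59 nM to 92 uM compound after 18 h at 37 C. The cells were GripTite HEK293 TR-UAS-bla in charcoal/dextran-stripped serum, with CCF4 ratio read-out and IC50 from Hill fits.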

Experiment [23] can be described thus: qHTS assay for small molecule agonists of the antioxidant response element (ARE) signaling pathway (AID 651741; active means well fitted activation curve with a large enough effect in the signal ratio; the % refers to the signal ratio; further: % of control where 0% means no effect). Summed up: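 Quantitative HTS in HepG2 cells stably expressing an ARE-beta-lactamase reporter; 16 h compound exposure at 37 C, followed by 2 h room-temperature incubation with LiveBLAzer B/G FRET substrate and fluorescence measurement.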
Experiment [24] is described as follows: qHTS assay for environmental chemicals that activate the Aryl hydrocarbon Receptor (AhR) signaling pathway (AID 651777; active means well fitted curve in the direction sought with a large enough effect; an effect the other way counts as inactive or inconclusive; further: % of control where 0% means no effect; nearly all actives have a fitted effect of over 15% in size). To be noted: 1A2-DRE human hepatoma cells, luciferase, 24 h; activation: stronger effect = higher value. Summed up: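 Quantitative HTS in stably transfected human liver-derived cells whose luciferase gene sits downstream of the CYP1A2 promoter and dioxin response element. After 24 hr exposure at 37 C, One-Glo luminescence was measured.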

The target in experiment [25] is Peroxisome proliferator-activated receptor alpha (Homo sapiens) (UniProt Q07869). The experiment is described as follows: qHTS assay for small molecule agonists of the peroxisome proliferator-activated receptor alpha (PPARalpha) signaling pathway (AID 651778; active means well fitted curve in the direction sought with a large enough effect; an effect the other way counts as inactive or inconclusive; further: % of control where 0% means no effect). To be noted: PathHunter PPARalpha complementation, chemiluminescence, 6 h; stronger effect = higher value. The procedure, abridged:
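Chemiluminescence from complemented enzyme reported PPARalpha activation in cells after 6 hr of compound treatment at 37 C. The detection reagent was incubated for 60 min at room temperature, and compounds were scored as agonists.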

A short description of experiment [26]: qHTS assay for small molecule agonists of the antioxidant response element (ARE) signaling pathway measured by Nrf2-dependant transcriptional activity (AID 720636; active means well fitted curve in the direction sought with a large enough effect in the repeat runs; an effect the other way counts as inactive or inconclusive; further: % of control where 0% means no effect). Summed up: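 Quantitative HTS format in HepG2 cells stably expressing an ARE-luciferase reporter; 16 hr compound treatment at 37 C, luciferase signal detected with ONE-Glo.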
Experiment [27] in a line: qHTS assay for cell viability of HEK293 cells (AID 743288; active means well fitted curve in the direction sought with a large enough effect; an effect the other way counts as inactive or inconclusive; further: on the % scale 0 is the no-effect control and ±100 the full control effect; nearly all actives have a fitted effect of over 50% in size). The following applies: ATP luminescence (CellTiter-Glo), 18 h; max response: stronger effect = lower value. The procedure, abridged: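 Luminescent ATP quantitation served as the viability read-out. Cells (parental HEK293, 2,000/well) received compounds after at least 5 h at 37 C and were exposed for 18 h before a 30 min room-temperature reagent step.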

Experiment [28] in a line: qHTS assay for cell viability of the p53RE-bla HCT-116 cell line (AID 743292; active means well fitted curve in the direction sought with a large enough effect; an effect the other way counts as inactive or inconclusive; further: on the % scale 0 is the no-effect control and ±100 the full control effect; nearly all actives have a fitted effect of over 55% in size). The procedure, abridged: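 Viability of compound-treated p53RE-bla HCT-116 cells is taken from ATP-dependent luciferase luminescence. Treatment lasts 16 h at 37 C after a 5 h settling period; detection follows 30 min at room temperature.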
In experiment [29] the target is Nuclear receptor subfamily 1 group I member 2 (Rattus norvegicus) (UniProt Q9R1A7). The experiment is described as follows: qHTS assay for small molecule activators of the rat pregnane X receptor (rPXR) signaling pathway (AID 651751; call rule not given here; further: 0% is about no effect). The following applies: rPXR reporter cells, luciferase (One-Glo), 24 h.
Experiment [30] is described as follows: qHTS assay for small molecule activators of the human pregnane X receptor (PXR) signaling pathway (AID 720659; call rule not given here; further: 0% is about no effect).

Values joined by “and” are separate entries in the source; they are usually repeats but may differ in a detail not shown here. Equal values may be shown once. Inconclusive results are not listed. Active and inactive are the calls of the source. Unless noted, the call rests on the fitted dose curve.

Bile acid receptor (Homo sapiens), sequence (Q96RI1 whole entry, looked up): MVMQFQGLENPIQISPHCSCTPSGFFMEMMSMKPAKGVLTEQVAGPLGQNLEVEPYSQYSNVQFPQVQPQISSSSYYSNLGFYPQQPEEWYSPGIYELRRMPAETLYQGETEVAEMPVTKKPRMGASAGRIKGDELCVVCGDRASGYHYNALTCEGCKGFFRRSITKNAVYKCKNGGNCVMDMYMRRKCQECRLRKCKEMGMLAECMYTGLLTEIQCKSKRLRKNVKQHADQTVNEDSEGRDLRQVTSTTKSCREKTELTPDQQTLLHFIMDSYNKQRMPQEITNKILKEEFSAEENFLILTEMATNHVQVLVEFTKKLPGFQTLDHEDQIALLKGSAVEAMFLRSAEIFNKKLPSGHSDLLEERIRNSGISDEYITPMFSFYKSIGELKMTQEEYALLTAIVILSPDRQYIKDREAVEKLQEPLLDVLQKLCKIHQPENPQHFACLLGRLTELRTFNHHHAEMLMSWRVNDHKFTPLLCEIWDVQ
Nucleoprotein (Lymphocytic choriomeningitis virus (strain Armstrong)), sequence (P09992 whole entry, looked up): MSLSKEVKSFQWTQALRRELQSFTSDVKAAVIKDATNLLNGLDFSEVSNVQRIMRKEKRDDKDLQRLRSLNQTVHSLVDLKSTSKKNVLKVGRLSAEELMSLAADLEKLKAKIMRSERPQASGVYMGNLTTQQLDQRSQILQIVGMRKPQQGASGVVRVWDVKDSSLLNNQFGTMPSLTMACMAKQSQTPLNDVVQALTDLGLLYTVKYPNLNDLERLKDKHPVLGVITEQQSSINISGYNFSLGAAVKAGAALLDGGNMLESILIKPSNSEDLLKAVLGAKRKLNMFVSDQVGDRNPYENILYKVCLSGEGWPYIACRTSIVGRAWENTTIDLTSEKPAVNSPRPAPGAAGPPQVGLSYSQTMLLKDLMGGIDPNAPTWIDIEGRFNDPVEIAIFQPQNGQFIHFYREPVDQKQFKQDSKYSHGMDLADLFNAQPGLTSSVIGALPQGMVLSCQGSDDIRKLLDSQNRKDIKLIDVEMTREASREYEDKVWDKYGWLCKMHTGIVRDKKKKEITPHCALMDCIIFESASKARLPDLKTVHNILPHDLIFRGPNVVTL
Peroxisome proliferator-activated receptor delta (Homo sapiens), sequence (Q03181 whole entry, looked up): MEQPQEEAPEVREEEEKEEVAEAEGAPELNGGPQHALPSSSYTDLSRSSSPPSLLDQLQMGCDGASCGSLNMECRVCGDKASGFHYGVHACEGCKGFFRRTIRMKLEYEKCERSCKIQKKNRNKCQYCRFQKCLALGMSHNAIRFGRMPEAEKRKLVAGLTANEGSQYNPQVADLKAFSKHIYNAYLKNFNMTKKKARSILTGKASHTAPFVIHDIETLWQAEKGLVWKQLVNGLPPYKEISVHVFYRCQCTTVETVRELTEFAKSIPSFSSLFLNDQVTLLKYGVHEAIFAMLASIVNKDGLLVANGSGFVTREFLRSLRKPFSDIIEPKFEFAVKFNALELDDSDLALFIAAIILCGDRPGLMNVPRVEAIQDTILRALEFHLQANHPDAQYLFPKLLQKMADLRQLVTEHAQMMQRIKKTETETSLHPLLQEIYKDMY
Alpha-galactosidase (Coffea arabica), sequence (Q42656 whole entry, looked up): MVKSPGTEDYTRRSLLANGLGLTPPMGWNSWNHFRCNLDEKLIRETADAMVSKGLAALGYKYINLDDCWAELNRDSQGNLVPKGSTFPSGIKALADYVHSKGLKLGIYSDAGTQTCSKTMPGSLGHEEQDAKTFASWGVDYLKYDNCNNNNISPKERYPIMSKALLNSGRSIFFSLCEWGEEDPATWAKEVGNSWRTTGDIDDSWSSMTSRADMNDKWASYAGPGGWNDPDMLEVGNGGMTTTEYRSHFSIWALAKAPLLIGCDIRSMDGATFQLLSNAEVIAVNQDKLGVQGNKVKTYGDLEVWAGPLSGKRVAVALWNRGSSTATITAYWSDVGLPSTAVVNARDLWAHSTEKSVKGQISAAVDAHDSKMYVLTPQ
Thyroid hormone receptor beta (Homo sapiens), sequence (P10828 whole entry, looked up): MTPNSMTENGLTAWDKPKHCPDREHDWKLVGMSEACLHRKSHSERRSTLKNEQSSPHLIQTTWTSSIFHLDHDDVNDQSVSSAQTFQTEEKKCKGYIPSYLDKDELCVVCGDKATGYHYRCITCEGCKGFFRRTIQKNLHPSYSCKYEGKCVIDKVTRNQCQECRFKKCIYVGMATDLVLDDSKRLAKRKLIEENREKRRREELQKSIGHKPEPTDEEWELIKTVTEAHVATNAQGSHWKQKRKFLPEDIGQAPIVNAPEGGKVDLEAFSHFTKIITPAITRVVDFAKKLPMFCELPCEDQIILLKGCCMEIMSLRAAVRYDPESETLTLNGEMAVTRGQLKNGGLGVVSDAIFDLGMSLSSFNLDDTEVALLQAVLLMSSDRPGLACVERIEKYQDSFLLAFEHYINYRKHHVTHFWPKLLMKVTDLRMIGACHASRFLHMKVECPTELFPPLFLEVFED
Retinoic acid receptor RXR-alpha (Homo sapiens), sequence (P19793 whole entry, looked up): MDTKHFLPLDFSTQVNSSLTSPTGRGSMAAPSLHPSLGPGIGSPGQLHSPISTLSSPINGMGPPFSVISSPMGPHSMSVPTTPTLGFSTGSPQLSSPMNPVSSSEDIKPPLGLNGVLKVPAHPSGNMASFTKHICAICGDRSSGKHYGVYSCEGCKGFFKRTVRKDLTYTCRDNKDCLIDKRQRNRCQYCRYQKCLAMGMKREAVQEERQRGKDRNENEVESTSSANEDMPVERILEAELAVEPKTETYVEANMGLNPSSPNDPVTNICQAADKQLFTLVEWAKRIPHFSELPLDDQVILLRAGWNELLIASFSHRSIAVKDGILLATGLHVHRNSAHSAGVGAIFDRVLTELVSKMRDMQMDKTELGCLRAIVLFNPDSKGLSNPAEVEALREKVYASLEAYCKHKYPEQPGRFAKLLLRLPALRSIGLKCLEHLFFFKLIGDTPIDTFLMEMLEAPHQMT
Androgen receptor (Homo sapiens), sequence (P10275 whole entry, looked up): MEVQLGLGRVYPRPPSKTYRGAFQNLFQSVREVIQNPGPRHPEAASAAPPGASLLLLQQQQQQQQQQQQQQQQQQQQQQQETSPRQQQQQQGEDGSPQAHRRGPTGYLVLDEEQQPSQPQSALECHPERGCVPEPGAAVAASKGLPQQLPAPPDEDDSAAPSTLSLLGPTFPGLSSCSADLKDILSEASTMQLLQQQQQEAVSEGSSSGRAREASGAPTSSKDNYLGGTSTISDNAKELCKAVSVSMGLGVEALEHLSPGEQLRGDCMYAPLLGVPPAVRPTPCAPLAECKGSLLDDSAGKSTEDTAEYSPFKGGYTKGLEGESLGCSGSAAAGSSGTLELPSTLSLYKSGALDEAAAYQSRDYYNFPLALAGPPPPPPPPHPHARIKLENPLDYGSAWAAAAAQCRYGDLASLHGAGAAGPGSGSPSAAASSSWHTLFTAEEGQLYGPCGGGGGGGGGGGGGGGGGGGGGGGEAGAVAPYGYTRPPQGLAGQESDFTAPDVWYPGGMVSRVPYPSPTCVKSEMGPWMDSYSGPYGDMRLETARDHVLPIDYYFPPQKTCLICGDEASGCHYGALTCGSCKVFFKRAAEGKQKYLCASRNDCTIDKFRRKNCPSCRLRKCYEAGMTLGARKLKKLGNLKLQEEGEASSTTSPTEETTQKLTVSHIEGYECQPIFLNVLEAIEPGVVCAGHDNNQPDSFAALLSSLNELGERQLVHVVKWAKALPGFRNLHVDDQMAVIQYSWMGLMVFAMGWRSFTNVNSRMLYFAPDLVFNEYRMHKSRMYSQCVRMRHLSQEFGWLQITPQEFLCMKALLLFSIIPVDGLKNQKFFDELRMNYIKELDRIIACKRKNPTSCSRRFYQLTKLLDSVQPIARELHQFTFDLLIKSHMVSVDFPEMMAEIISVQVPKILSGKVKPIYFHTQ
Vitamin D3 receptor (Homo sapiens), sequence (P11473 whole entry, looked up): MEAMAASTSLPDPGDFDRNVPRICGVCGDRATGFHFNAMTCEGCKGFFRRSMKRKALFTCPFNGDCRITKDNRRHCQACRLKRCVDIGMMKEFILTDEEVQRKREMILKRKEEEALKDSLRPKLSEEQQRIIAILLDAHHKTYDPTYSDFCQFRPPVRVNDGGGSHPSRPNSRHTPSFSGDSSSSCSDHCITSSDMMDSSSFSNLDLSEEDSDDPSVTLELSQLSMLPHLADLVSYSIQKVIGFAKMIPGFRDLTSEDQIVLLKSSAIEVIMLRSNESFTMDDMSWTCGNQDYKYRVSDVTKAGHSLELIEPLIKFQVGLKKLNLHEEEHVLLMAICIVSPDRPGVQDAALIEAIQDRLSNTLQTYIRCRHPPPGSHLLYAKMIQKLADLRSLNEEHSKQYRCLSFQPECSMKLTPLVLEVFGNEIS
Nuclear receptor subfamily 1 group I member 2 (Rattus norvegicus), sequence (Q9R1A7 whole entry, looked up): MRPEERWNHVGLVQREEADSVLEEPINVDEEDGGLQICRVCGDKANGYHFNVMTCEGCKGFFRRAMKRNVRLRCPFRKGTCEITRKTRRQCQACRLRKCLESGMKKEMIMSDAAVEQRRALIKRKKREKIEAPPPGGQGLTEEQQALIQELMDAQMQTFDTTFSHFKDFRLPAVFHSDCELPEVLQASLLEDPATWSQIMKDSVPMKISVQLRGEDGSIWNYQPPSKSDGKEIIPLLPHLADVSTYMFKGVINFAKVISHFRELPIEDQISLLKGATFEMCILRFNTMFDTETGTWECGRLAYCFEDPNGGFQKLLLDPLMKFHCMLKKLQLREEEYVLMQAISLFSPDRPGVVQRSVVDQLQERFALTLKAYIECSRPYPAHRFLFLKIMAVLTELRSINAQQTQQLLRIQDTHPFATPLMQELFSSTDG

Regarding `CCCCC=O`, in [1], the activation is 1.59% (inactive). For the same molecule, the Potency result in experiment [2], in [3], in experiment [4] and in experiment [5] was “inactive” each time.

With `COC(=O)c1ccc(C)cc1`, the activation in experiment [1] was -0.0429% (inactive). In addition, the Potency entry in [6], in [2], in [3], in experiment [4] and in [5] was “inactive” throughout.

Consider `c1ccc2c(c1)ccc1ccccc12`, for which the activation in [1] was -5.28% (inactive) and 1.03% (inactive). Further, the Potency entry in experiment [6], in [2], in [3], in experiment [4] and in experiment [5] was “inactive” each time.

For the molecule `O=C(O)C1=CC(=C(c2ccc(O)c(C(=O)O)c2)c2ccc(O)c(C(=O)O)c2)C=CC1=O`, the molecule was classed as inactive in [7], in [8] and in [9]. Besides, the Potency entry in experiment [2], in [3], in [4] and in experiment [5] was “inactive” each time.

For `Cc1ccc(C)c2ccccc12`, the activation is 26.3% (inactive) in experiment [10], -1.23% (inactive) in experiment [1] and 1.38% (inactive) in experiment [24]. In addition, the molecule was classed as inactive in experiment [11], in [14], in [15], in [18], in [28] and in [30]. The Potency result in [12], in experiment [6], in experiment [16], in experiment [19], in experiment [23] and in experiment [26] was “inactive” in each case. Moreover, the Potency entry in experiment [2], in experiment [3], in [4] and in [5] was “inactive” each time. Moreover, the max response in [13] is 22.6%; in experiment [17], -18.4%; in experiment [20], -5.36%; in experiment [21] it was 3.54% (inactive); in experiment [25], -1.64% (inactive); in experiment [27], -1.65% (inactive). The max response in [29] is -3.33% (inactive). For the same molecule, in experiment [22], the activity change % (negative = inhibition) was -0.662% (inactive).

Source of the values: PubChem BioAssay (NCATS).
